Laboratory results taken from paper PMC4336329 (PLoS ONE, 2015).
The campaign covered roughly 310,000 compounds. About 14,000 (4.5%) showed an effect of 50% or more. Effects have a minus sign here. This is one part of a sample in which strong results are shown more often than they occur.

What follows are compounds tested against human ether-à-go-go-related gene (hERG) potassium channel (human, UniProt Q12809) (assay: primary screen, population patch clamp on CHO cells stably expressing hERG; higher = less effect of the substance).
human ether-à-go-go-related gene (hERG) potassium channel, sequence (Q12809 whole entry, looked up): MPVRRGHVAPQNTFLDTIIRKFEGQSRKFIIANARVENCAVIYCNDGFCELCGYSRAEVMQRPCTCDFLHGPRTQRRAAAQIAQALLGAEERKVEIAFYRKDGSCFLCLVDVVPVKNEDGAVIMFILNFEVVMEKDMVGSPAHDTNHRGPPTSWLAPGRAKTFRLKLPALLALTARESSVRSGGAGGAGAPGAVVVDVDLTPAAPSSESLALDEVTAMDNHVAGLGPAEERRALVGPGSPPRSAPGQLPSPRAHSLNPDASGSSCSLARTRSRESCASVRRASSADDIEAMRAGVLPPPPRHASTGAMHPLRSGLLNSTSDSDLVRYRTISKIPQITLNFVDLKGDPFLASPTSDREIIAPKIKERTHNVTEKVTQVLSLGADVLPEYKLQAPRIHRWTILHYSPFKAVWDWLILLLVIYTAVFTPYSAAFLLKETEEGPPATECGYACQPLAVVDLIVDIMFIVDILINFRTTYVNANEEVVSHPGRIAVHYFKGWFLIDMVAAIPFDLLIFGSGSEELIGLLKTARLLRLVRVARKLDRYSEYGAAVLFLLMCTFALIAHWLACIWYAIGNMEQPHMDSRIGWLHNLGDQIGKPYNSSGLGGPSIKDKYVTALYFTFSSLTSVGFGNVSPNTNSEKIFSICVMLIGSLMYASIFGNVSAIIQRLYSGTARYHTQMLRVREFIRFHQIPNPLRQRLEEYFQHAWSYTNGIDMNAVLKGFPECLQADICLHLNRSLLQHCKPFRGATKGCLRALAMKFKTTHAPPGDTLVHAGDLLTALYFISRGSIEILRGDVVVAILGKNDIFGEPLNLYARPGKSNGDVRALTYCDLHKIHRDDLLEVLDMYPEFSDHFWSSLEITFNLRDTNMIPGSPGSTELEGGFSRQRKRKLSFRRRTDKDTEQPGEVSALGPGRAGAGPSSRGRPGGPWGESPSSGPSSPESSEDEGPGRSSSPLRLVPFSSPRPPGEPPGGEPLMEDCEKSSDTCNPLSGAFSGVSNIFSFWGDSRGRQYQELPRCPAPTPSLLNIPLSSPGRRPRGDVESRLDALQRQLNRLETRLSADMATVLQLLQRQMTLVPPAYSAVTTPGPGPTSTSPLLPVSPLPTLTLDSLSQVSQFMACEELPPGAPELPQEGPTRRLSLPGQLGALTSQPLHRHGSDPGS
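Further: peak tail current of the secondary pulse compared with the same well before compound.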

Compound	hERG current change (%, negative = inhibition) at 10uM
Cc1c(CN2CCCC(CO)(Cc3cccc(Cl)c3)C2)cnn1C (stereo not drawn)	-11.2%
O=C(NNC(=O)c1cccc2ccccc12)c1ccccc1O	4.19%
CC(=O)c1cccc(NCC(=O)Nc2cccc(S(=O)(=O)N3CCCCC3)c2)c1	-31.6%
COc1ccc(CCN(C)C(=O)C2CC(=O)N(Cc3ccc(C)cc3)C2)cc1OC (stereo not drawn)	0.405%
CC(C)NCCOCCOc1ccc(Cl)cc1Br.O=C(O)C(=O)O	-32.2%
O=c1cc(N2CCN(Cc3ccccc3)CC2)c(-c2ccccc2)n[nH]1	-1.87%
CCOC(=O)COc1nc(Nc2ccccc2C)nc(N(C)C)n1	1.92%
COc1ccc(CN(C(=O)c2cnccn2)C(C(=O)Nc2ccc(F)cc2)c2ccccc2)cc1 (stereo not drawn)	-68.2%
CCOC(=O)C1CCCN(c2nc3ccccc3nc2C(C#N)C(=O)OCCOC)C1 (stereo not drawn)	-66%
CC(=O)n1cc([C@H]2C=C(C(=O)Nc3ccccc3)O[C@@H](OCc3ccc(CO)cc3)C2)c2ccccc21	-2.85%
CSc1cccc(NC(=S)NCCCO)c1	-4.03%
O=C(NNC(=S)NC(=O)c1ccccc1[N+](=O)[O-])c1ccc(Cl)cc1Cl	-58.2%
CCN1CCN(Cc2cc(=O)oc3cc4c(cc23)CCC4)CC1	-29.7%
Cc1ccc(CNS(=O)(=O)c2ccc(F)c(F)c2)n1C	15.3%
Cc1cc(N2CCCC(C(=O)Nc3cccc4ccccc34)C2)n2ncnc2n1 (stereo not drawn)	-61.9%
O=C(/C=C/c1ccc(Cl)cc1)N1CCN(c2c(Cl)cccc2[N+](=O)[O-])CC1	-58%
COc1c(Cl)cc(Cl)cc1C(=O)Nc1ccc(CN2CCCCC2)cc1	-65.1%
CCC(=O)Nc1ccc2c(c1)nc(CN1CCN(C(C)=O)CC1)n2C	-0.94%
COc1ccccc1OCc1ccc(C(=O)N2CCCCC2)o1	2.22%
C[C@@H](C(=O)O)[C@@H]1C[C@@]1(C)[C@@H](NC(=O)OCc1ccccc1)c1ccccc1	16.8%
COc1ccc(C2=NN(C(=O)CSc3nc(=O)n4cc(C)ccc4n3)C(c3ccc(C)cc3)C2)cc1 (stereo not drawn)	-16.2%
COc1ccc(C(=O)N2CCN(c3ccccc3OC)CC2)cc1	21%
Cc1ccc(N2C(=O)C(NC(=O)c3ccccc3F)(C(F)(F)F)C3=C2CC(C)(C)CC3=O)cc1 (stereo not drawn)	6.43%
COc1cc(NC(=O)CSc2nnc3c(C)cc4c(C)ccc(C)c4n23)c(C(=O)O)cc1OC	27.1%
CCOC(=O)c1[nH]c(C)c(C(=O)OCCN2C(=O)c3ccccc3C2=O)c1C	-1.16%
CC(Cc1ccccc1)NC(=O)Cc1ccc([N+](=O)[O-])cc1 (stereo not drawn)	-17.8%
O=C(CN1CCC(NC(=O)Nc2ccccc2)CC1)Nc1ccc([N+](=O)[O-])cc1	-64.4%
C/C(=N\NC1=NCCN1)c1ccc(N)c([N+](=O)[O-])c1	-15.2%
COc1ccc(CNC(=O)CN(Cc2ccccc2OC)C(=O)c2csnn2)cc1	-29%
Cc1cccc(NC(=O)CSCC(=O)N(C)CC(=O)Nc2cccc(F)c2)c1	-3.01%
